15 compounds from PubChem BioAssay (NCI) can be followed below.

Among the test systems are HCT-15 colon; HT29 colon; SNB-75 CNS; SNB-19 CNS; U251 CNS; PC-3 prostate; SK-MEL-5 melanoma; LOX IMVI melanoma; SK-MEL-28 melanoma; UACC-62 melanoma.
Holding throughout (assay): NCI-60 one-dose screen, 48 h (100 = growth as untreated, 0 = no growth, -100 = all killed)
Common to all, as to conditions: 10 µM unless noted

This is part of a sample that, as a whole, favours compounds with a hit. Of some 83,000 tested, about 20% had one in any assay.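 Percent growth is the endpoint: 0 to 100 indicates growth inhibition (40 means 60% inhibition), 0 means no net growth, and negative values indicate cell death.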 Unmarked numbers belong to inactive results. Active and inactive are the calls of the source. The calls were made as follows: active = growth percent below 10; inactive = the rest.

Regarding `OCc1ccc2c(c1)OCO2`, the growth was 104% in the assay on HCT-15 colon; 96.4% in the assay with HT29 colon; 84.5% with SNB-75 CNS; 104% with SNB-19 CNS; 95.8% with U251 CNS; 94.3% in the assay with PC-3 prostate. In addition, the growth in the assay on SK-MEL-5 melanoma is 102%; with LOX IMVI melanoma, 95.3%; with SK-MEL-28 melanoma, 108%.
Regarding `CC(=O)c1ccc(C(=O)NCC2CCC3(CC2)OOC2(CCCCC2)OO3)cc1`, the growth is 82.5% with HCT-15 colon; 83.4% with HT29 colon; 99.8% in the assay on SNB-75 CNS; 96.9% in the assay with SNB-19 CNS; 64.4% with U251 CNS; 71% in the assay with PC-3 prostate. Moreover, the growth was 80.9% in the assay with UACC-62 melanoma, 35.3% with LOX IMVI melanoma and 95.5% in the assay with SK-MEL-28 melanoma.
Turning to `O=C(CC1(O)C(=O)Nc2ccccc21)c1ccc(C(=O)NCC2CCC3(CC2)OOC2(CCCCC2)OO3)cc1` (centres undefined), the growth is 79.9% in the assay on HCT-15 colon; 82.1% with HT29 colon; 82.1% in the assay on SNB-75 CNS; 86.4% in the assay on SNB-19 CNS; 63.6% in the assay with U251 CNS; 50.8% in the assay on PC-3 prostate. Further, the growth with UACC-62 melanoma was 63.4%; in the assay on LOX IMVI melanoma it was 57.3%; in the assay with SK-MEL-28 melanoma, 86.4%.
For the compound `Cc1cc(N(CCCl)CCCl)ccc1/C=N\NC(=O)c1ccncc1`, the growth was 88.9% in the assay on HCT-15 colon; 98.3% in the assay on HT29 colon; 87.1% in the assay with SNB-75 CNS; 106% with SNB-19 CNS; 90.5% with U251 CNS; 88.9% in the assay on PC-3 prostate. The growth was 76.1% in the assay with SK-MEL-5 melanoma, 53.1% with UACC-62 melanoma and 99.7% in the assay on SK-MEL-28 melanoma.
For `Cn1cc(-c2csc(-c3cn(CCCCN4CCCCC4)c4ccccc34)n2)c2cccnc21`, the growth in the assay with HCT-15 colon was -74.9% (active); in the assay with HT29 colon it was -85.6% (active); in the assay with SNB-75 CNS, 53.1%; in the assay with SNB-19 CNS, -32.1% (active); in the assay with U251 CNS, -72.3% (active); in the assay with PC-3 prostate it was 51.3%. For the same compound, the growth in the assay with SK-MEL-5 melanoma was -92.1% (active); in the assay with LOX IMVI melanoma, -72.6% (active); in the assay on SK-MEL-28 melanoma, -79.2% (active).
As to `CC(C)=CC1C(C(=O)OCc2cccc(Oc3ccccc3)c2)C1(C)C` (centres undefined), the growth with HCT-15 colon is 98.9%; with HT29 colon it was 86.5%; in the assay with SNB-75 CNS it was 115%; in the assay with SNB-19 CNS it was 98.4%; with U251 CNS, 98.6%; in the assay on PC-3 prostate, 92.8%. For the same compound, the growth in the assay with UACC-62 melanoma is 78.4%; in the assay on LOX IMVI melanoma it was 93.4%; with SK-MEL-28 melanoma, 119%.
For `CC(C)[C@]12O[C@H]1[C@@H]1O[C@]13[C@]1(O[C@H]1C[C@H]1c4c(C(=O)c5ccccc5)oc(OC(=O)c5ccccc5)c4CC[C@@]13C)[C@@H]2O`, the growth with HCT-15 colon was 5.32% (active); with HT29 colon it was 8.55% (active); in the assay on SNB-75 CNS it was -30.5% (active); in the assay on SNB-19 CNS it was 13.8%; with U251 CNS, 12.1%; with SK-MEL-5 melanoma it was -51.9% (active). Besides, the figures for the growth with UACC-62 melanoma, in the assay on LOX IMVI melanoma and with SK-MEL-28 melanoma were -28.7% (active), 9.13% (active) and -69.5% (active), respectively.
As for `c1cnc2[nH]cc(-c3csc(-c4cn(CCCCN5CCCCC5)c5ccccc45)n3)c2c1`, the growth in the assay on HCT-15 colon is 51%; in the assay on HT29 colon, 34.4%; in the assay with SNB-75 CNS it was 70.3%; in the assay with SNB-19 CNS it was 90.4%; in the assay with U251 CNS, 86.3%; in the assay with PC-3 prostate, 63.1%. Also, the growth in the assay with SK-MEL-5 melanoma is 70.4%; in the assay with LOX IMVI melanoma, 84.2%; in the assay on SK-MEL-28 melanoma it was 83%.
In the case of `O=C1C2C(C(=O)[N]1[Hg][c]1cccs1)C1(Cl)C(Cl)=C(Cl)C2(Cl)C1(Cl)Cl` (centres undefined), the growth in the assay with HCT-15 colon is -76.8% (active); in the assay with HT29 colon, 8.75% (active); in the assay with SNB-75 CNS it was 59.5%; in the assay with SNB-19 CNS it was 51.5%; with U251 CNS, -67.6% (active); in the assay with PC-3 prostate it was 33.4%. Further, the growth in the assay with SK-MEL-5 melanoma is 24%; with LOX IMVI melanoma it was -90.7% (active); with SK-MEL-28 melanoma, -76.9% (active).
On to `O=[N+]([O-])CC(c1ccccc1Cl)c1c(-c2ccccc2)[nH]c2ccccc12` (centres undefined), for which the growth in the assay on HCT-15 colon is 22.8%; with HT29 colon, 8.38% (active); in the assay with SNB-75 CNS, 6.44% (active); in the assay with SNB-19 CNS it was 45.4%; with U251 CNS, 34.8%; in the assay on SK-MEL-5 melanoma, 28.4%. For the same compound, the growth is 30.7% in the assay with UACC-62 melanoma, 33.4% in the assay on LOX IMVI melanoma and 61.4% in the assay on SK-MEL-28 melanoma.
In the case of `Cc1ccc(S(=O)(=O)C(Cl)(Cl)Cl)cc1`, the growth in the assay with HCT-15 colon is 100%; with HT29 colon, 89%; with SNB-75 CNS it was 81.5%; in the assay with SNB-19 CNS, 102%; in the assay with U251 CNS, 88.7%; with PC-3 prostate it was 67.4%. Moreover, the growth was 99.9% in the assay with SK-MEL-5 melanoma, 98.3% in the assay on LOX IMVI melanoma and 107% with SK-MEL-28 melanoma.
As for `Cn1cc(-c2csc(-c3cn(CCN4CCOCC4)c4ccc(F)cc34)n2)c2cccnc21`, the growth in the assay with HCT-15 colon was 19.6%; in the assay on HT29 colon it was 40.1%; in the assay with SNB-75 CNS, 51.1%; with SNB-19 CNS, 49.2%; in the assay with U251 CNS, 36.9%; in the assay on PC-3 prostate it was 1.07% (active). Moreover, the growth in the assay on SK-MEL-5 melanoma is -28.8% (active); in the assay on LOX IMVI melanoma it was 27.9%; in the assay with SK-MEL-28 melanoma it was 40.5%.
For the compound `Cn1cc(-c2csc(-c3cn(CCN4CCOCC4)c4ccccc34)n2)c2cccnc21`, the growth with HCT-15 colon is 46.5%; in the assay with HT29 colon, 70.4%; in the assay on SNB-75 CNS, 74.5%; in the assay on SNB-19 CNS, 84.4%; in the assay on U251 CNS, 67.3%; with PC-3 prostate, 20.5%. In addition, the growth was 17.6% in the assay with SK-MEL-5 melanoma, 67.1% in the assay with LOX IMVI melanoma and 78.2% in the assay on SK-MEL-28 melanoma.
For the compound `CCC1CC(O)c2c(O)c3c(c(O)c2C1O)C(=O)c1cccc(O)c1C3=O` (centres undefined) (tested in a mixture with another compound), the growth with HCT-15 colon is -20.2% (active); in the assay with HT29 colon it was -24.6% (active); in the assay on SNB-75 CNS, -93.5% (active); in the assay with SNB-19 CNS, -16.4% (active); with U251 CNS, -12.2% (active); with PC-3 prostate, -33.4% (active). Besides, the figures for the growth in the assay with UACC-62 melanoma and with LOX IMVI melanoma were -71.7% (active) and -28.1% (active), respectively.
For `CC(C)(C)C(=O)OCOP(=O)(OCOC(=O)C(C)(C)C)C1CCCN(O)C1=O` (centres undefined), the growth in the assay with HCT-15 colon was 7.4% (active); in the assay with HT29 colon it was 2.01% (active); in the assay on SNB-75 CNS, 47.6%; in the assay with SNB-19 CNS it was 2.57% (active); in the assay on U251 CNS it was 2.06% (active); in the assay with PC-3 prostate, 24.2%. Moreover, the growth is -13.5% (active) in the assay on SK-MEL-5 melanoma, 17.6% in the assay with LOX IMVI melanoma and -23.8% (active) in the assay with SK-MEL-28 melanoma.
